From PubChem BioAssay AID1053205 (Broad Institute, 2014)
Entries with a potency or affinity are not part of this list. Results filed as inconclusive are left out.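 The calls were made as follows: active = compounds lowering the FRET ratio whose fitted half-maximal concentration is at most twice their top tested dose; inconclusive = flat partial drop between 30 and 70 percent, or bad fit; inactive = the rest.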

These molecules were tested against Voltage-dependent L-type calcium channel subunit alpha-1D (Homo sapiens) (UniProt Q01668) (assay: inhibitors of CaV1.3 ICDI-IQ binding, dose response, cell-based, HEK293, YFP-IQ/CFP-ICDI FRET, cherry-picks (AID 1053205;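 also: 0% = median of neutral control wells and -100% = median of positive control wells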)). Details: HEK293 YFP-IQ/CFP-ICDI FRET ratio, 10 min; series mostly up to 35 µM; FRET change, negative = inhibition: at the top concentration.
Sequence of Voltage-dependent L-type calcium channel subunit alpha-1D (Homo sapiens) (Q01668 whole entry, looked up): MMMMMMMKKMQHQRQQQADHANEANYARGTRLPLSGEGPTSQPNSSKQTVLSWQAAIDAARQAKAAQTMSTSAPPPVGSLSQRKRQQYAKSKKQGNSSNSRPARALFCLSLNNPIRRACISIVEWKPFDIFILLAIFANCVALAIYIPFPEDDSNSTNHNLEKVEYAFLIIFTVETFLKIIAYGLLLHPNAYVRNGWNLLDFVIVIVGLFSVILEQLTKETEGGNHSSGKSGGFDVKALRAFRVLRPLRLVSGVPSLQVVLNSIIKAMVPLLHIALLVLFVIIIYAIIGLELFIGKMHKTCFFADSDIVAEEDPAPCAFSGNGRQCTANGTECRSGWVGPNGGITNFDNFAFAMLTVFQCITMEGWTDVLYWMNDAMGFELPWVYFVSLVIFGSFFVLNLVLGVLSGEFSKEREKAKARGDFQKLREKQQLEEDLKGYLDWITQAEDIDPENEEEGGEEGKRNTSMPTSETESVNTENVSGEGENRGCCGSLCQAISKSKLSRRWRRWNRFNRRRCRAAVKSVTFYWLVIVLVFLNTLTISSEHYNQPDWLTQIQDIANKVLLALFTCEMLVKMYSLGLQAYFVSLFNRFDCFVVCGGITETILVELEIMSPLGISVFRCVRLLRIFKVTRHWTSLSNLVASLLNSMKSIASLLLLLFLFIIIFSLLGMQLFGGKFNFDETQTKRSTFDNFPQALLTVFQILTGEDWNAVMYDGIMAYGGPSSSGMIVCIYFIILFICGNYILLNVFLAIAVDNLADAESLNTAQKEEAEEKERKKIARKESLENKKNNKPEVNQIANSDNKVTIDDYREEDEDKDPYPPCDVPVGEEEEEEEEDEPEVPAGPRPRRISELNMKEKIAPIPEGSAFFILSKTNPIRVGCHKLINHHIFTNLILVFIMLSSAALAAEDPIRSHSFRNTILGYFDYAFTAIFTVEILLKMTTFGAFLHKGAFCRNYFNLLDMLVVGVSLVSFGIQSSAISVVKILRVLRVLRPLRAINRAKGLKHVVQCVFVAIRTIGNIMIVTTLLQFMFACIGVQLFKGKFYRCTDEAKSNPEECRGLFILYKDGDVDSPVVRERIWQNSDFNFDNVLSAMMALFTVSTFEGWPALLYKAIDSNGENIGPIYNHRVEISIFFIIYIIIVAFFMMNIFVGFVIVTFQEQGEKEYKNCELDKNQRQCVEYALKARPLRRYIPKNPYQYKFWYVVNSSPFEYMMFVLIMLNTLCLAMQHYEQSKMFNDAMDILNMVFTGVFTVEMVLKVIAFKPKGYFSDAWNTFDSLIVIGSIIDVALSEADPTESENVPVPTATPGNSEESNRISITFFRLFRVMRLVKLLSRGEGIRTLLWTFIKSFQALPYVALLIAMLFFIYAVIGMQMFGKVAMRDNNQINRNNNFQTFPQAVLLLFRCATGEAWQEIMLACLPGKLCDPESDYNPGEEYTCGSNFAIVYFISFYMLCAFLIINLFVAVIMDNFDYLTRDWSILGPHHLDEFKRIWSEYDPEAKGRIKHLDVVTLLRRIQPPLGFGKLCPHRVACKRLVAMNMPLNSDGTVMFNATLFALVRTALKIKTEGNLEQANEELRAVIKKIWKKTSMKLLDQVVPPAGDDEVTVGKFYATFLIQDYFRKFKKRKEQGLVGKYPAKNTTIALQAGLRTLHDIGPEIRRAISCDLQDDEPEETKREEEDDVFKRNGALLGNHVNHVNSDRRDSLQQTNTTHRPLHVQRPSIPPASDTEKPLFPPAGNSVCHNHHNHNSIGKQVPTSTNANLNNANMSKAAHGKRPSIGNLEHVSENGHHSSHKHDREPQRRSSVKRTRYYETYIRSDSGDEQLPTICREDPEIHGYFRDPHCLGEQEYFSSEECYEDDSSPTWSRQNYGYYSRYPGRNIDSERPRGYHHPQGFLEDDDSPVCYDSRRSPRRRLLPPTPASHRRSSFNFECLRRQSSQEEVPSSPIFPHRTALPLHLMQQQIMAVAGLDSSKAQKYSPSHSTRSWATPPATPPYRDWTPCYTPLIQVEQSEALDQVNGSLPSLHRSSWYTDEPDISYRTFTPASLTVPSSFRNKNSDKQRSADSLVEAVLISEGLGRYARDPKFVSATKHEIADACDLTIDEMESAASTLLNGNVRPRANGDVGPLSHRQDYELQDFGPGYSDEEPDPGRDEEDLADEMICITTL

FRET change, negative = inhibition, inactive:
CCCCN(CCCC)CC(O)Cn1c2ccccc2c(=O)c2ccccc21 (configuration not stated) 175%
CCC(C)n1c(=N)c(C#N)cc2c(=O)n3cc(C)ccc3nc21 (configuration not stated) 176%
Fc1ccc(-c2nc3ccccn3c2NCc2ccc3c(c2)OCO3)cc1 71.1% [at 16 µM]
Cc1ccc(O)c(NC(=S)NC(=O)COc2ccc(Br)cc2)c1 -15.2%
O=C(Cn1ccc([N+](=O)[O-])n1)N1CCCCCC1 3.68%
CCCOc1ccc(C(=O)NNC(=S)NC(=O)c2ccco2)cc1 50.9%
COc1ccccc1N1CCN(C2CCC(C)CC2)CC1 (configuration not stated) -7.09%
CCC(C)NC(=S)N1CCN(Cc2ccc3c(c2)OCO3)CC1 (configuration not stated) 23.1%
CNC(=O)c1ccc(NC(=O)c2cccc(C(F)(F)F)c2)cc1 7.58%
O=C(COC(=O)c1cc(S(=O)(=O)N2CCCCC2)ccc1N1CCOCC1)c1ccccc1Cl -0.931%
CCOc1ccc(S(=O)(=O)Nc2ccc(C(=O)N(CC)CC(=O)NCc3cccs3)cc2)cc1 -4.53%
CCN(CC)CCN1C2=C(C(=O)CC(C)(C)C2)C(c2cccc(F)c2)C2=C1CC(C)(C)CC2=O 177%
Cn1cc(C(c2ccccc2OCC(=O)O)c2cn(C)c3ccccc23)c2ccccc21 12.7%
N#CC1=C(N)Oc2cc(N)ccc2C1c1ccc(F)cc1F (configuration not stated) 51.9%
C=CCN1C(=S)CC(c2ccccc2)=Nc2ccccc21 -11.7%
CC1=C(C(=O)N2CCN(c3cc(C)ccc3C)CC2)C2(CCCCC2)OC1=O 9.6%
O=C(O)c1ccc(N2N=C(c3ccccc3)CC2c2ccccc2)cc1 (configuration not stated) 177%
COc1ccccc1C1C2=C(CC(C)(C)CC2=O)N(CC(=O)O)C2=C1C(=O)CC(C)(C)C2 413%
CCc1cccc(OC2OC(CO)C(O)C(O)C2NC(C)=O)c1 (configuration not stated) 7.33%
CCOc1ccc2nc(NCCCNC(=O)c3cc(OC)c(OC)c(OC)c3)c(C#N)cc2c1 449%
CCOC(=O)c1cc2c(=O)n3cccc(C)c3nc2n(CC(C)C)c1=NC(=O)c1ccco1 159% [at 8 µM]
O=C(Nc1ccc2c(c1)OCCO2)c1ccc(NC(=O)C2CCCO2)cc1 (configuration not stated) 145%
CN(C)/C=C/C(=O)c1c(F)cccc1F 12.1%
O=C(NCc1ccc(F)cc1)C1CCCN1C(=O)Nc1cccc(F)c1 (configuration not stated) 103%
CN(C)C(=O)CSc1nc2ccc(C(=O)c3ccccc3)cc2[nH]1 -11.8%
CCCOc1ccccc1/C=C1\SC(N)=NC1=O 78.1%
O=C(Cc1csc(-c2ccccc2)n1)NCc1ccccc1F 17.4%
Cc1cccc2sc(NNC(=O)c3ccc(S(=O)(=O)N4CCCC(C)C4)cc3)nc12 (configuration not stated) -1.05%
O=c1oc2cc(O)ccc2cc1-c1nc2ccccc2o1 385%
CCN1/C(=C/c2sc(-c3ccccc3C)c[n+]2C)Sc2ccccc21 148% [at 8 µM]
Cc1cccn2c(=O)c3cc(C(=O)NC(C)c4ccccc4)c(=N)n(CCCn4ccnc4)c3nc12 (configuration not stated) 201% [at 16 µM]
COc1ccc(CCNC(=O)c2cc(S(=O)(=O)N3CCCCC3)c[nH]2)cc1OC 118%
COc1ccc(Br)c(Cn2c(C)c(C(=O)NCc3ccc4c(c3)OCCO4)sc2=O)c1 3.45%
CCc1cccc(C)c1NC(=S)NCc1ccc2c(c1)cc(C)n2C -15.5%
O=C(O)c1cccc(NC(=O)c2cn(-c3ccccc3)nc2-c2cccc(Br)c2)c1 -4.92%
O=C(/C=C/c1ccccc1)C1=C(O)C(=O)N(CCO)C1c1ccc2c(c1)OCO2 (configuration not stated) -0.266%
O=C(O)c1ccc(N/N=C/c2ccc(-c3ccccc3Cl)o2)cc1 169% [at 16 µM]
